Test in all cases: NCI-60 one-dose screen, 48 h (100 = growth as untreated, 0 = no growth, -100 = all killed)
Experiment [1] concerns SR leukemia. As to conditions: 10 µM unless noted.
Experiment [2] concerns RPMI-8226 leukemia. To be noted: 10 µM unless noted.
The test system of experiment [3] is OVCAR-8 ovarian. To be noted: 10 µM unless noted.
The subject of experiment [4] is OVCAR-5 ovarian. To be noted: 10 µM unless noted.
Experiment [5] deals with SK-OV-3 ovarian. To be noted: 10 µM unless noted.
Experiment [6] deals with IGROV1 ovarian. To be noted: 10 µM unless noted.
Experiment [7] relates to OVCAR-3 ovarian. To be noted: 10 µM unless noted.
Experiment [8] concerns HS 578T breast. To be noted: 10 µM unless noted.
Experiment [9] has as its system NCI/ADR-RES ovarian. As to conditions: 10 µM unless noted.
The subject of experiment [10] is T-47D breast. To be noted: 10 µM unless noted.
Experiment [11] concerns BT-549 breast. To be noted: 10 µM unless noted.
Experiment [12] has as its system MDA-MB-435 melanoma. To be noted: 10 µM unless noted.
Experiment [13] deals with SW-620 colon. As to conditions: 10 µM unless noted.
The subject of experiment [14] is MCF7 breast. To be noted: 10 µM.
Experiment [15] deals with HCT-116 colon. As to conditions: 10 µM unless noted.
In experiment [16] the test system is HCC-2998 colon. To be noted: 10 µM unless noted.
Experiment [17] concerns KM12 colon. As to conditions: 10 µM unless noted.
Experiment [18] deals with OVCAR-4 ovarian. To be noted: 10 µM unless noted.

Values joined by “and” are separate entries in the source; they are usually repeats but may differ in a detail not shown here. Equal values may be shown once. Compounds without any hit were thinned out: in the full panel of roughly 83,000, 20% have a hit.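 Growth was measured after 48 h exposure to one concentration of compound in 96-well plates. Values under 10 count as active.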 Active and inactive are the calls of the source.

On to `Nc1ccc(SSc2ccc(N)cc2)cc1`, for which the growth in experiment [1] was 104% (inactive); in experiment [2], 102% (inactive); in experiment [3], 88% (inactive); in [4], 101% (inactive); in experiment [5] it was 114% (inactive); in experiment [6] it was 108% (inactive). Also, the growth was 114% (inactive) in [7]; 109% (inactive) in [8]; 97.5% (inactive) in experiment [9]; 88.7% (inactive) in experiment [10]; 66.6% (inactive) in experiment [11]; 93.4% (inactive) in experiment [12]. Further, the growth is 95.1% (inactive) in experiment [13]; 96.5% (inactive) in experiment [14]; 95.1% (inactive) in [15]; 94.8% (inactive) in experiment [16]; 86.1% (inactive) in experiment [17].
Take `N#CSCC(=O)c1ccc(Cl)cc1`: the growth in experiment [1] is 69.9% (inactive); in experiment [2], 45.6% (inactive); in experiment [3], 63.7% (inactive); in experiment [4], 22.5% (inactive); in experiment [18] it was 63.5% (inactive); in [5], 66.7% (inactive). The growth was -25.3% (active) in [7]; 70.5% (inactive) in experiment [8]; 71.4% (inactive) in experiment [10]; 43.7% (inactive) in experiment [11]; 15.8% (inactive) in experiment [12]; 22.7% (inactive) in [13]. Moreover, the growth in [14] is 10.7% (inactive); in [15], -16.3% (active); in experiment [16] it was -19.5% (active); in experiment [17], 14.7% (inactive).
With `O[C@H]1[C@H]2c3cc4c(cc3CN3CCC(=C[C@@H]1O)[C@H]23)OCO4`, the growth in [1] was 32.7% (inactive); in experiment [2], 23.1% (inactive); in experiment [4] it was 34.5% (inactive); in experiment [18] it was 16.5% (inactive); in experiment [5], 22% (inactive); in experiment [6] it was 40.8% (inactive). In addition, the growth in [7] was 34.5% (inactive); in [8], 42.7% (inactive); in experiment [9], 19.1% (inactive); in experiment [10] it was 34.5% (inactive); in experiment [11], 71.2% (inactive); in [12] it was 32.5% (inactive). The growth is 30.4% (inactive) in [13]; 11.7% (inactive) in [14]; 13.5% (inactive) in experiment [15]; 18.9% (inactive) in experiment [16]; 21.2% (inactive) in experiment [17].
Take `N#CSCc1ccc(Cl)c(CSC#N)c1`: the growth in experiment [1] was 8.52% (active); in experiment [2], 23.9% (inactive); in experiment [3], 61.9% (inactive); in experiment [4], 68.7% (inactive); in experiment [18], 48.7% (inactive); in experiment [5], 90.1% (inactive). Further, the growth in [6] was 59.4% (inactive); in experiment [7] it was 46.3% (inactive); in experiment [10] it was 57.5% (inactive); in [11], 14.1% (inactive); in [12], 3.85% (active); in experiment [13], 20.4% (inactive). The growth in experiment [14] was 16.1% (inactive); in [15], 13.6% (inactive); in [16], 51.5% (inactive); in [17] it was 28.2% (inactive).
As to `CC(=O)C(=Cc1ccc(C=C(C(C)=O)C(C)=O)cc1)C(C)=O`, the growth in experiment [1] is 6.26% (active); in [2], 2.05% (active); in experiment [4], 27.1% (inactive); in experiment [18], 30.4% (inactive); in experiment [5], 93.9% (inactive); in experiment [6], 48.6% (inactive). Further, the growth is -16.2% (active) in experiment [7]; 64.7% (inactive) in experiment [8]; 7.49% (active) in experiment [9]; 29.1% (inactive) in experiment [10]; 12.6% (inactive) in experiment [11]; 7.62% (active) in [12]. Moreover, the growth in [13] is -11.2% (active); in [14] it was 1.33% (active); in [15], -56.3% (active); in experiment [16] it was 45.2% (inactive); in experiment [17], -43.7% (active).
For the compound `NC(=S)N/N=C\c1nccc2c(C(F)(F)C(F)(F)C(F)(F)F)cccc12`, the growth is -29.4% (active) in experiment [1]; -11% (active) in [2]; -0.116% (active) in [3]; 42.3% (inactive) in experiment [4]; -21.8% (active) in [5]; 5.98% (active) in [6]. Moreover, the growth is 4.2% (active) in [7]; -11.6% (active) in experiment [9]; 4.05% (active) in experiment [10]; 41.4% (inactive) in experiment [11]; 23.4% (inactive) in experiment [12]; 28.6% (inactive) in experiment [13]. Moreover, the growth was 11.5% (inactive) in [14], 17.4% (inactive) in experiment [15] and 14.2% (inactive) in experiment [17].
As to `Cc1cc(N)c2ccccc2[n+]1CCCCCCCCCC[n+]1c(C)cc(N)c2ccccc21`, the growth in [1] is -53% (active) and 3.2% (active); in [2], 9.49% (active) and -11.6% (active); in experiment [4] it was -58.1% (active); in [18], 21.2% (inactive) and 19.8% (inactive); in experiment [5], 9.8% (active) and -29.2% (active); in [6], 4.94% (active) and -18.4% (active). The growth in experiment [7] is -16.7% (active) and 15% (inactive); in [8], 34.7% (inactive); in experiment [9], 66.2% (inactive) and 64.1% (inactive); in [10] it was 5.34% (active) and -12.1% (active); in experiment [11], -29% (active) and -15.7% (active); in experiment [12], -77.2% (active) and 6.1% (active). Moreover, the growth in experiment [13] is 11.6% (inactive) and 18.1% (inactive); in experiment [14], 11.9% (inactive) and -3.39% (active); in experiment [15] it was 4.6% (active) and 3.4% (active); in experiment [17], -48.4% (active) and 6.86% (active).
As for `CCOc1ccc(-c2nc3ccc(-c4nc5ccc(N6CCN(C)CC6)cc5[nH]4)cc3[nH]2)cc1`, the growth is -4.63% (active) in experiment [2]; -45.8% (active) in experiment [4]; -65.1% (active) in [18]; -93.7% (active) in experiment [5]; -82.9% (active) in experiment [6]; -100% (active) in experiment [7]. Besides, the growth in [8] was -58.3% (active); in experiment [9] it was 61% (inactive); in [10] it was -69.4% (active); in experiment [11], -96.6% (active); in [12], -96% (active); in [13], -85.5% (active). Further, the growth in experiment [14] is -90.3% (active); in [15], -77.6% (active); in [17] it was -100% (active).

These data come from PubChem BioAssay (NCI).
